Measurements: PubChem BioAssay (NCATS)
Records with an inconclusive call do not appear. The source made the active and inactive calls. Unless noted, calls come from the whole dose curve; as a rule, active = well fitted curve in the direction sought with a large enough effect; inconclusive = small, poorly fitted or top-dose-only effect, or another doubt; inactive = no such curve, though single readings can be large; an effect the other way counts as inactive or inconclusive.

What was measured:
[1] = molecular target: Cytochrome P450 1A2 (Homo sapiens) (UniProt P05177); assay: p450-cyp1a2 (AID 410; calls by dose curve; note: potency is the fitted concentration of half-maximal effect)
Cytochrome P450 1A2 (Homo sapiens), sequence (P05177 whole entry, looked up): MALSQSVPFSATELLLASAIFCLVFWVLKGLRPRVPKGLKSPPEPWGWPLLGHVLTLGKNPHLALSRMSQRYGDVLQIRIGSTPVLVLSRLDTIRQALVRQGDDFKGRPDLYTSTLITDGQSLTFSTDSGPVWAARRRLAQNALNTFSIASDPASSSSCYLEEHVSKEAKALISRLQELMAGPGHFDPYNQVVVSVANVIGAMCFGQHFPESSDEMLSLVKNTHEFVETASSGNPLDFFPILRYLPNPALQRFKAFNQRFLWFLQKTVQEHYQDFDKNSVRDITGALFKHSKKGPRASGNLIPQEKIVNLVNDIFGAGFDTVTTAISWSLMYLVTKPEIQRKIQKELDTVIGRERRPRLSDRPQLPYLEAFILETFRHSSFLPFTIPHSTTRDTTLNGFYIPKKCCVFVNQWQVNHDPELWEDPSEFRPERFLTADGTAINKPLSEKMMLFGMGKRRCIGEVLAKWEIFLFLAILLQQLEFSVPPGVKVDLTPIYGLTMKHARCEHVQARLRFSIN
Outline: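 O-Demethylation of luciferin 6' methyl ether by human CYP1A2 is monitored as luciferase luminescence. Substrate sits at Km (100uM); enzyme is 20nM. Values are scaled to 57 uM furafylline as maximal inhibition.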

[2] = molecular target: Glucocorticoid receptor (Homo sapiens) (UniProt P04150); assay: GR-GFP Redistribution (AID 450;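 active = compounds whose dose series gives a full or clear partial fitted curve of increased nuclear translocation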; note: potency is the fitted concentration of half-maximal effect); conditions: U2OS GR-GFP nuclear translocation, laser cytometry, 2 h
Glucocorticoid receptor (Homo sapiens), sequence (P04150 whole entry, looked up, the tested form may be a part): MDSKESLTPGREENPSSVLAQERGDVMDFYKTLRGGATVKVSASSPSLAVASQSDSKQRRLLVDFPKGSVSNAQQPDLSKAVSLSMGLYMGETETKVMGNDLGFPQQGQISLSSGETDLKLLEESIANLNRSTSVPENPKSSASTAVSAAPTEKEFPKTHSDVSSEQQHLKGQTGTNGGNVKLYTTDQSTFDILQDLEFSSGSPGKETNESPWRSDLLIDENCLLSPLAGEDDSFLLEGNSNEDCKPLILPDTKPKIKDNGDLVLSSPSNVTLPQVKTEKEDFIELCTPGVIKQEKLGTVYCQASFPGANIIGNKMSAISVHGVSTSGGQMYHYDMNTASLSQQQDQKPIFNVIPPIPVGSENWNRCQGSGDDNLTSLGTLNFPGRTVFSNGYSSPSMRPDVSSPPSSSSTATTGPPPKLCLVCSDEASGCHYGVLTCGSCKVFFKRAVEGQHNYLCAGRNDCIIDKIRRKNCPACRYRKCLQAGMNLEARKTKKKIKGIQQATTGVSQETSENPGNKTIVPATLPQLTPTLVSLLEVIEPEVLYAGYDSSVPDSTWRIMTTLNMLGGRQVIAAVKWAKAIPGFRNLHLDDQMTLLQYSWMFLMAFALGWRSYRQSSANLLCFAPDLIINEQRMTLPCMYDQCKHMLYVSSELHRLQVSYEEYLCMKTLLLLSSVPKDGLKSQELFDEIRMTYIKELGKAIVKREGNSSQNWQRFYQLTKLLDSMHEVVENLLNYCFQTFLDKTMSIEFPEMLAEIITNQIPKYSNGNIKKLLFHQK

[3] = molecular target: Glucocorticoid receptor (Homo sapiens) (UniProt P04150); assay: GR-EFC Redistribution (AID 451; calls by dose curve; note: potency is the fitted concentration of half-maximal effect); conditions: CHO-K1 GR-EFC translocation, beta-gal luminescence, 2 h
Outline: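 CHO-K1 cells stably expressing nuclear-localized β-gal enzyme acceptor and GR fused C-terminally to the enzyme donor fragment; ligand-driven nuclear translocation restores β-gal by complementation. Compounds titrated up to 46 uM final, 2 h at 37 °C; luminescence read.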

[4] = molecular target: Mitogen-activated protein kinase 10 (Mus musculus) (UniProt Q61831); assay: JNK3 AlphaScreen Assay (AID 530; active = well fitted curve in either direction with a large enough effect, not every such curve was filed as active;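 note: kinase came from lysate of stimulated human HepG2 cells; signal reports phosphorylation of biotinylated GST-cJun 1-79 at Ser73 with 10 µM ATP; series mostly up to about 57 µM; % is set by controls: 0 for no effect and ±100 for the full control effect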)
Outline: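 Phosphorylation of biotinylated GST-cJun(1-79) at Ser73 is measured by AlphaScreen proximity luminescence. Enzyme is JNK3 in HepG2 lysates activated with interleukin-1beta and tumor necrosis factor alpha; ATP is 10 uM final.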

[5] = molecular target: Cytochrome P450 3A4 (Homo sapiens) (UniProt P08684); assay: qHTS Assay for Activators of Cytochrome P450 3A4 (AID 885); note: nearly all actives have a fitted effect of over 65% in size
Cytochrome P450 3A4 (Homo sapiens), sequence (P08684 whole entry, looked up): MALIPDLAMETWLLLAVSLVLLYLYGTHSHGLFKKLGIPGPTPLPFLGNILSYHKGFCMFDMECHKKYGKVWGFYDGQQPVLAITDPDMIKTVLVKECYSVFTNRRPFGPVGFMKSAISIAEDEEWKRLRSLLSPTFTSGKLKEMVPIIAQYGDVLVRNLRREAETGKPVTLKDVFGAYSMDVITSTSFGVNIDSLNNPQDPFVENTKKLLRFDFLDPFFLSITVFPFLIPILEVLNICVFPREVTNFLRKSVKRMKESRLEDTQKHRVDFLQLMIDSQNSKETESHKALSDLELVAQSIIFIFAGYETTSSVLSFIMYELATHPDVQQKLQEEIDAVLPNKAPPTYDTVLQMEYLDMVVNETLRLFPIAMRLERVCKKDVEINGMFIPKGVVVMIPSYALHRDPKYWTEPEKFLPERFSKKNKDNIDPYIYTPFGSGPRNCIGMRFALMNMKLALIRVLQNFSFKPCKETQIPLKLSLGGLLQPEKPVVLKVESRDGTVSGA
Outline: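 Luminescent readout of luciferin formed from 25 uM Luciferin-PPXE (KM level) by 20 nM CYP3A4 in 200 mM KPO4, with 60 min NADPH-driven reaction at room temperature after 10 min compound exposure. Ketoconazole (57 uM) defined 100% inhibition.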

[6] = molecular target: Ubiquitin carboxyl-terminal hydrolase 1 (Homo sapiens) (UniProt O94782); assay: Inhibitors of USP1/UAF1: Pilot qHTS (AID 504865);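 note: rhodamine fluorescence freed from ubiquitin-rhodamine substrate followed over time; top concentration of the series differs between compounds; % is set by controls: 0 for no effect and ±100 for the full control effect; nearly all actives have a fitted effect of over 35% in size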
Ubiquitin carboxyl-terminal hydrolase 1 (Homo sapiens), sequence (O94782 whole entry, looked up): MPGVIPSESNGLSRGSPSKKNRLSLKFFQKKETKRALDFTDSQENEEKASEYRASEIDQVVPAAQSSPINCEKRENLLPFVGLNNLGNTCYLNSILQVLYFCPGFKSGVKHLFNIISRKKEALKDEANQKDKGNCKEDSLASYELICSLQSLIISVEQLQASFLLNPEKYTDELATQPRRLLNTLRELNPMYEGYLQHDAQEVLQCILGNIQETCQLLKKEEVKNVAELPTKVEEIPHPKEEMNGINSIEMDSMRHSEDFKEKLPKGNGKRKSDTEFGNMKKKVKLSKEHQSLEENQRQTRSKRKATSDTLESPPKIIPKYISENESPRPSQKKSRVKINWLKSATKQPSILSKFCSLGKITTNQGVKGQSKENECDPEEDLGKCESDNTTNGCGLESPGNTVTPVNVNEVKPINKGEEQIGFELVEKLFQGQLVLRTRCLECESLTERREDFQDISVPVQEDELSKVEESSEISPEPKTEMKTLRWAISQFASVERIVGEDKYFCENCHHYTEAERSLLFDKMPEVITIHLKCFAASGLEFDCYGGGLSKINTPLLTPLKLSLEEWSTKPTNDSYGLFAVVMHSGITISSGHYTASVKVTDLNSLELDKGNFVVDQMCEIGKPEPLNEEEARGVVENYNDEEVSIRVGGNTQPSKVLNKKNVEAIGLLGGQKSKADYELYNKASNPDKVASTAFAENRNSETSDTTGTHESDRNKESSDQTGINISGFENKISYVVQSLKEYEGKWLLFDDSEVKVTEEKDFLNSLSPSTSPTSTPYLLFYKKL
Outline: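 USP1/UAF1 complex (1nM) preincubated with compound 15 min at room temperature, then Ub-Rho substrate (150nM final) added. Fluorescence read kinetically at 480/540 nm, 6 reads every 60 seconds. Buffer: 50mM HEPES pH 7.8, 0.5mM EDTA, 0.1 mg/ml BSA, 1mM TCEP, 0.01% Tween-20.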

[7] = molecular target: DNA dC->dU-editing enzyme APOBEC-3G (Homo sapiens) (UniProt Q9HC16); assay: qHTS for inhibitors of Vif-A3G interactions: Validation (AID 588379); note: 0% is about no effect
DNA dC->dU-editing enzyme APOBEC-3G (Homo sapiens), sequence (Q9HC16 whole entry, looked up): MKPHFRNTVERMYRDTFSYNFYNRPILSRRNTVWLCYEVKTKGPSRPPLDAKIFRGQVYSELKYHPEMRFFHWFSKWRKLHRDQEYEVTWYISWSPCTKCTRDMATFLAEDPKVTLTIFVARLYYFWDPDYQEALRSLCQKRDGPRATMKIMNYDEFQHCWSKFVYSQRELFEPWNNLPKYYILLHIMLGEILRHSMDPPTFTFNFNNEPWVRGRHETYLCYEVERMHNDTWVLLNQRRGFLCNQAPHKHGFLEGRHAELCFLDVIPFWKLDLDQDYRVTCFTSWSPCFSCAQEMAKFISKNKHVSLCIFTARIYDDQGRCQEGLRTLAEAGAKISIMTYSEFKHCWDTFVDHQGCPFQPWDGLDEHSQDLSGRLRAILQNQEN
Outline: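 Yellow fluorescence (Ex 488, Em 500-530) of Vif-coexpressing HeLa A3G-eYFP cells, scanned by Acumen cytometer, reports blocked A3G degradation. Cells plated at 700/well overnight at 37 deg C before compound addition, then a further overnight compound incubation at 37 deg C.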

[8] = tested on: Zika virus NS2B-NS3 protease; assay: Primary screen GU AMC qHTS for Zika virus inhibitors (AID 1347154);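 note: 0% = no-inhibitor control and -100% = no-enzyme control; nearly all actives have a fitted effect of over 70% in size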
Outline: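 Unlinked Zika NS2B hydrophilic domain/NS3 protease domain noncovalent complex (25 nM final) in 10 mM Tris-HCl pH 8.0, 0.01% Tween 20, with AMC peptide substrate. Fluorescence (ex 340, em 450 nm) change over 15 min, room temperature; percent inhibition fitted to 4-parameter Hill equation.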

[9] = Counterscreen qHTS for small molecule stabilizers of the endoplasmic reticulum resident proteome: GLuc-NoTag assay (AID 1508627);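 note: series mostly up to about 76 µM; 0% = thapsigargin alone and -100% = DMSO vehicle control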
Outline: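 Secreted GLuc lacking the SERCaMP modification is measured in SH-SY5Y cells exposed to compound for 19 h and then to thapsigargin (100 nM, 4 h) to deplete ER calcium; hits retested at 11 concentrations, up to 76.6 uM.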

[10] = Cell Viability qHTS for small molecule stabilizers of the endoplasmic reticulum resident proteome (AID 1508629); conditions: cell viability counter-screen, 100 nM thapsigargin for final 4 h;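 note: human SH-SY5Y neuroblastoma cells carrying the GLuc-SERCaMP reporter; compound exposure about 46 h in total before the viability read; % is set by controls: 0 for no effect and ±100 for the full control effect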
[11] = Primary qHTS for small molecule stabilizers of the endoplasmic reticulum resident proteome: Secreted ER Calcium Modulated Protein (SERCaMP) assay (AID 1508630); note: % is set by controls: 0 for no effect and ±100 for the full control effect
Outline: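 The SH-SY5Y reporter protocol was run at 3 concentrations up to 38.3 uM (primary) or 11 concentrations (follow-up): 16 h compound, 100 nM thapsigargin for 4 h, then extracellular luciferase luminescence.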

CC(=O)C1=C(O)[C@@H]2[C@@H]3c4c[nH]c5cccc(c45)C[C@@H]3C(C)(C)N2C1=O
active: Potency [1] 12.6 µM
inactive: Potency [2] > 46 µM | Potency [3] > 46 µM | outcome [4] | Potency [5] | Potency [6] | Potency [7] | Potency [8] | Potency [9] | max response [10] -1.84% | Potency [11]
